Drawing on PubChem BioAssay AID1645883 (National Center for Advancing Translational Sciences (NCATS), 2021), this text covers max response and Potency for 82 molecules.

The structures appear in SMILES notation. “And” between values parts separate entries of the source, which are not always exact repeats. Equal values may be shown once. Hit rate of the full screen: of about 16,000 compounds, about 160 (1%) were called active. Inconclusive results (about 8%) are left out. The sample as a whole holds a higher share of actives than the screen did. Unmarked numbers belong to inactive results. The call rests on the fitted dose curve; in most records, active means well fitted activation curve with a large enough effect; inconclusive means small, poorly fitted or top-dose-only effect; inactive means no such curve, though single readings can be large or run the other way.
On the % scale 0 is the no-effect control and ±100 the full control effect; potency means the concentration at half of the fitted maximal effect.

Chain of Rap guanine nucleotide exchange factor 3 (Homo sapiens) (O95398 whole entry, looked up): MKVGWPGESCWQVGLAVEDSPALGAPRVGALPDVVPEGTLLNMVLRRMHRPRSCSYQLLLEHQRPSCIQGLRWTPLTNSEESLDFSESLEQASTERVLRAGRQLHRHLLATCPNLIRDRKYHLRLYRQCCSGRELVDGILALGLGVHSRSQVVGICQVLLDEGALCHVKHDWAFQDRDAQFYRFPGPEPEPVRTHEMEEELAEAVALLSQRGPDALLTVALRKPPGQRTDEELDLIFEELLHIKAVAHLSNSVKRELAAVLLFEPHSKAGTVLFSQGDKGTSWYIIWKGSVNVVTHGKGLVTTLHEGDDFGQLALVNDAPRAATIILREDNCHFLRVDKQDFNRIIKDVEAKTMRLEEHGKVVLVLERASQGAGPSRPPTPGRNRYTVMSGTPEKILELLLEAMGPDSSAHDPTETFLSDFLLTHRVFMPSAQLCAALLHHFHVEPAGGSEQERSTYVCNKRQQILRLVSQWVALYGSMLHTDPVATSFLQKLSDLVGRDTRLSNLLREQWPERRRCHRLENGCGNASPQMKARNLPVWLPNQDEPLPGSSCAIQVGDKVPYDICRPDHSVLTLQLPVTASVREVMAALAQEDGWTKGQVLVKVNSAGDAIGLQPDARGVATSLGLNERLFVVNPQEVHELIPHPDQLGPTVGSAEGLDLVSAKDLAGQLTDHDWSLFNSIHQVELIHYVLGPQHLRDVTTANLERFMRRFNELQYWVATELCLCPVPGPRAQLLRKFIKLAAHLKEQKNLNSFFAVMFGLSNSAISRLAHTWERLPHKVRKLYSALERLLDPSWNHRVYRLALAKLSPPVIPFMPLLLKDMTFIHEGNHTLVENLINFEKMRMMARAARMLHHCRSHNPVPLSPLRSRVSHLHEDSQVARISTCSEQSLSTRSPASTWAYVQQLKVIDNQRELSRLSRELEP

This assay deals with Rap guanine nucleotide exchange factor 3 (Homo sapiens) (UniProt O95398). As to the kind of experiment: Validation qHTS for agonist of cAMP-regulated guanine nucleotide exchange factor 3 (EPAC1). Further: nearly all actives have a fitted effect of over 70% in size. Conditions: EPAC1 Rap1b BODIPY-GDP exchange, fluorescence; max response: hits give high values, percent of cAMP control response. From the text:
Assay Provider (PI): Xiaodong Cheng Ph.D.
The University of Texas Medical Branch, […], TX
In multi-cellular eukaryotic organisms, the effects of cAMP are transduced by two ubiquitously-expressed intracellular cAMP receptors, the classic protein kinase A/cAMP-dependent protein kinase (PKA/cAPK) and the more recently discovered exchange protein directly activated by cAMP/cAMP-regulated guanine nucleotide exchange factor (EPAC/cAMP-GEF). Both PKA and EPAC are ubiquitously expressed in all tissues, and an increase in intracellular cAMP levels will lead to the activation of both PKA and EPAC. Therefore, careful dissections of the individual role and relative contribution of EPAC and PKA within the overall cAMP signaling in various model systems are critical for further elucidating the mechanism of cAMP signaling. To date no EPAC-specific antagonists and agonist, as well as isoform-specific agonists have been reported, and developing EPAC-specific pharmacological probes to determine the physiological functions that EPAC play in the overall cAMP-mediated signaling remains a major challenge within the research field. Furthermore, identified regulators of EPAC may lead to new mechanism-based therapeutic strategies specifically targeting the EPAC / cAMP-signaling components as EPAC has been implicated to play important roles in major human pathological conditions such as diabetes, heart disease, and cancer.
This qHTS will be used to screen the Molecular Libraries Small Molecule Repository (MLSMR) as a concentration-titration series using the NCGC unique quantitative screening (qHTS) platform to find activators for EPAC1. In addition, this assay will also be used as a counterscreen for the EPAC2 qHTS. This fluorescent based assay is developed and validated for EPAC1 that measures exchange using EPAC effector Rap1 complex with BODIPY-GDP, a GDP analog with a tethered fluorophores. Activators are identified by monitoring the change in fluorescence signal as the exchanged free BODIPY-GDP has a reduced fluorescence compared to Rap1-bound BODIPY-GDP. Increase in signal (activation) is the desired outcome for the EPAC1 agonist while no activity in this assay is desired for the EPAC2 agonist counterscreen.
[1] de Rooij, J., Zwartkruis, F. J., Verheijen, M. H., Cool, R. H., Nijman, S. M., Wittinghofer, A., and Bos, J.L. (1998) Nature 396, 474-477.
Briefly, three uL of reagents (100 nM EPAC1, 250 nM RAP1B-BODIPY-GDP, 50 uM GDP) were dispensed into a 1536-well Greiner black solid-bottom medium binding assay plate. Controls and test compounds (23 nL) were transferred to the plate via a Kalypsys pin tool equipped with a 1536-pin array. The plates were centrifuged at 1,000 rpm for 15 seconds followed by 5 minute incubation at room temperature. The assay plates were read at 5 minute intervals for 30 minutes in the ViewLux plate reader using 480nm excitation and 540nm emission filters. The results were normalized to the agonist positive control of 6.5 mM cAMP.
For orientation: Quantitative high-throughput screening tests each substance at several concentrations.
With `COc1ccc(CCNc2ncnc3sc(C(=O)N4CCCC4)c(C)c23)cc1OC`, the max response is -3.63%. On the same count and under the same terms, next, `O=C(O)CCc1cccnc1`: -31.6%; `CN1CCN(c2ncncc2-c2ccc(C(=O)N(C)C)cc2)CC1`: -22%; `O=C(c1csnn1)N1CCC2(CCN(Cc3nccs3)CC2)CC1`: -44.7%.

As to `O=C(C[n+]1cc(Br)cc2ccccc21)c1ccc(F)cc1`, the max response was 6.56%. On the same count and under the same terms, next, `CC(=O)Nc1ccccc1-c1nc(CNC(=O)c2ccc(Cl)cc2)c(C)o1`: -0.968%; `CCC1CN(CCNC(=O)c2cccnc2C)Cc2cc(OC)ccc2O1` (configuration not stated): 1.97%; `C=C1CC[C@H](O)CC1=C/C=C1\CCC[C@]2(C)[C@@H]([C@H](C)/C=C/[C@H](C)C(C)C)CC[C@@H]12`: -127%. In the case of `COc1ccccc1CNc1ncncc1-c1cccc(NS(C)(=O)=O)c1`, the max response was -3.54%. Regarding `O=C(c1ccco1)N1CCC[C@@]2(CCN(c3ccccc3)C2)C1`, the max response was -31.3%. For the molecule `CC1CC2C3CCC4=CC(=O)C=C[C@]4(C)[C@@]3(F)[C@@H](O)C[C@]2(C)[C@@]1(O)C(=O)CO` (some centres not stated), the max response was 3.48%. On to `COc1cccc(Cn2c(=O)cnc3cncnc32)c1`, for which the max response is -1.3%. As to `COC(=O)c1ccccc1C(=O)NCc1nc(N2CCCC2)c2cccc(C)c2n1`, the max response was -26.9%. In the case of `Cn1cccc1C(=O)N1CCC2(CC1)CN(c1cccc(-c3ccccc3)c1)C2`, the Potency was 112 µM (active).

`O=S1(=O)CCOC[C@H](Cc2ccccc2)N1Cc1ccccc1Br`: the max response is 21.5%. With `CC1(C)S[C@@H]2[C@H](N=CN3CCCCCC3)C(=O)N2[C@H]1C(=O)O`, the max response is -11.7%. On to `O=C1NS(=O)(=O)c2ccccc21`, for which the max response is -6.7% and 22.2%.

Take `OCC1CCCN(c2nc3cc4c(cc3cc2CNCc2cccs2)OCO4)C1` (configuration not stated): the max response is -2.38%. Regarding `CN(C)c1ccc(/C=C/c2c3ccccc3nc3ccccc23)cc1`, the max response is 23.9%. As to `O=c1c(O)c(-c2ccc(O)cc2)oc2ccccc12`, the max response is -32.1%. Still for that read-out and setting: the same measure for `O=C(OCCN1CCOCC1)C1(c2ccccc2)CCCCC1`: 0.319% and -0.482% and -4.96%. `N[C@H](C(=O)O)c1ccc(C(=O)O)c(O)c1`: the max response was -1.36% and -12.7%.

Take `CC1=C(/C=C/C(C)=C/C=C/C(C)=C/C=C/C=C(C)/C=C/C=C(C)/C=C/C2=C(C)CCCC2(C)C)C(C)(C)CCC1`: the max response was -9%. `C=C1C(=CC=C2CCC[C@@]3(C)[C@@H]2CC[C@H]3[C@H](C)CCCC(C)C)C[C@@H](O)C[C@@H]1O`: the max response is -125%. In the case of `O=C1C[C@H]2C=CCc3cccc(c32)CN1Cc1ccccc1`, the max response was -26.6%.

As for `O=C(c1cc(C(F)(F)F)cc(C(F)(F)F)c1)N1CCC2(CCCN(c3ccccn3)C2)CC1`, the max response was -45%.

For `O=c1c(-c2ccc(F)c(F)c2)nc2cncnc2n1-c1ccccc1`, the max response was -25.2%. Turning to `O=C(c1csnn1)N1CCC[C@@]2(CCN(c3cccc(-c4ccccc4)c3)C2)C1`, the max response is -63.8%. Regarding `CCNCCCNCCCNCCCNCC`, the max response was -1.46%. In the case of `CNc1cc(-c2c(C)noc2C)ncn1`, the max response is 2.2%.

Regarding `O=c1cc(-c2ccc(O)c(O)c2)oc2cccc(O)c12`, the max response was 8.34%. For `FC(F)(F)c1ccccc1-c1cc(NCc2ccccc2)ncn1`, the max response was -105%. On to `O=P(O)(O)OC[C@H](O)CO`, for which the max response was -11.2%.

For `O=C(C[n+]1ccncc1)c1ccc2c(c1)CCCC2`, the max response is -14.9%. Consider `CCC1CN(CCNC(=O)c2cccc(C)n2)Cc2cc(OC)ccc2O1` (configuration not stated), for which the max response is 8.26%. `COc1cc2c(cc1OC)[C@@H](Cc1cc(OC)c(OC)c(OC)c1)[N+](C)(CCCOC(=O)CC/C=C/CCC(=O)OCCC[N+]1(C)CCc3cc(OC)c(OC)cc3[C@H]1Cc1cc(OC)c(OC)c(OC)c1)CC2` (some centres not stated): the max response is -11.5% and 6.58%. The same measure, in the same setting: next, `COc1ccc(C2CC(=O)c3c(O)cc(OC4OC(COC5OC(C)C(O)C(O)C5O)C(O)C(O)C4O)cc3O2)cc1O` (configuration not stated): -7.79%; `c1ccc2c(Nc3ccncc3)nc(-c3ccoc3)nc2c1`: -4.89%; `COC1[C@H](OC(N)=O)C(O)[C@H](Oc2ccc3c(O)c(NC(=O)c4ccc(O)c(CC=C(C)C)c4)c(=O)oc3c2C)OC1(C)C` (some centres not stated): 12.3%. With `Cc1nc2cnc(Nc3ccccc3)nc2n(Cc2ccc(F)cc2)c1=O`, the max response was 15.4%. `CCOC(=O)C[C@H]1c2ccc(C(F)(F)F)cc2S(=O)(=O)N1c1ccccc1`: the max response is -85%. Regarding `COc1ccc(CN2CCOc3c(cc(-c4ncc(C(F)(F)F)cc4Cl)cc3OCC3CCCO3)C2)c(O)c1` (configuration not stated), the max response is -26%. Turning to `COCCNc1ncnc2ccc(-c3cccnc3)cc12`, the max response was -29.2%. As for `O=C(c1cc(C(F)(F)F)cc(C(F)(F)F)c1)N1CCC2(CCCN(Cc3ccncc3)C2)CC1`, the max response is -115%.

Take `O=C(Nc1ccccc1)N[C@H]1C[C@H](C(=O)O)Nc2cc(Cl)cc(Cl)c21`: the max response was 1.49%. Turning to `CC(C)C(=O)NC(C)c1nnc2n1CCN(Cc1cccc3ncccc13)CC2` (configuration not stated), the max response is -0.781%.

Take `Cc1[nH]c2c(C(=O)NCC3Cc4cccc(-c5cccnc5)c4O3)cccc2c1C` (configuration not stated): the max response was 19.3%.

For `Cc1c(C(=O)NCC2CCCN(C)C2)cnn1-c1nccc(-c2ccco2)n1` (configuration not stated), the max response is -6.37%. For the molecule `CC(C)[C@H](CO)Nc1nc(Nc2cc(N)cc(Cl)c2)c2ncn(C(C)C)c2n1`, the max response was 16.3%.

Turning to `COc1ccc(CNc2ncncc2-c2ccccc2C)c(OC)c1`, the max response is -35%.

Take `COc1ccccc1-c1nc(N2CCN(C)CC2)c2ccccc2n1`: the max response was -31.8%. Consider `C=C1C(=CC=C2CCC[C@]3(C)[C@@H]([C@H](C)C=C[C@H](C)C(C)C)CC[C@@H]23)C[C@@H](O)C[C@@H]1O`, for which the max response is -167%. As to `COC(=O)N1CCC[C@@]2(CCN(C(=O)NC(C)C)C2)C1`, the max response was -60.9%.

Turning to `C[C@@H]1CN(Cc2ccc3c(c2)CN(Cc2ccc(Oc4ncccn4)cc2)CCO3)C[C@H](C)O1`, the max response was -1.6%. The same measure, in the same setting: next, `N[C@@H](C(=O)O)c1ccc(P(=O)(O)O)cc1`: -5.54%; `Cc1cc[n+](C2CCCCC2)cc1`: -16.9%. On to `Cc1noc(C)c1-c1nccc(N2CCOCC2)n1`, for which the max response is 5.18%.

As to `COc1cc(=O)n2c(c1C(=O)NC(C)c1ccco1)CCN(C(=O)c1cn3ccc(C)cc3n1)CC2` (configuration not stated), the max response was -8.43%. With `COc1ccc(Oc2ncc3nc(-c4ccc(F)cc4)c(=O)n(C)c3n2)cc1`, the max response was -48.7%. Turning to `COCCNc1ccnc(-c2cccc(NS(C)(=O)=O)c2)n1`, the max response was -9.71%. For `O=C(c1cc(C(F)(F)F)cc(C(F)(F)F)c1)N1CCC[C@@]2(CCN(c3ccccn3)C2)C1`, the max response was -122%. On to `COc1ccc2[nH]cc(CCNc3cc(-c4ccccc4CN(C)C)ncn3)c2c1`, for which the max response is -42%. As to `COC(=O)c1ccccc1-c1cc(C)cc2c1OC(CNC(=O)C1CCOC1)C2` (configuration not stated), the max response was 15.3%. For the molecule `COc1cccc(-c2nc(Nc3ccncc3)c3ccccc3n2)c1`, the Potency was 100 µM (active). On to `Cc1noc(C)c1-c1nc(Nc2ccccc2)c2ccccc2n1`, for which the max response is -34.4%. Take `COc1ccc(C(=O)N2CCC3(CC2)CCN(c2ccccn2)CC3)cc1`: the max response is -52.8%. Regarding `CC(C)NC(=O)N1CC[C@@]2(CCCN(C(=O)c3cccc(F)c3)C2)C1`, the max response was 17.8%. On to `CC1CC[C@@]23CCC4(C)[C@@]5(C)CCC6C(C)(C)C(O)CC[C@@]6(C)C5C=C[C@@]4(OC2=O)C3C1C` (some centres not stated), for which the max response is -57.5%.

In the case of `Cc1cnc(CNc2ncncc2-c2ccccc2Cl)cn1`, the max response is 13%. Same read-out and setting: the same measure for `Cn1c(=O)c(CCc2ccccc2)nc2cnc(Nc3ccccc3)nc21`: -11%; for `CC1(C)[C@@H]2CC[C@@]1(C)[C@H](OC(=O)CSC#N)C2`: -10.5%. With `CN1CC[C@H](c2c(O)cc(O)c3c(=O)cc(-c4ccccc4Cl)oc23)[C@H](O)C1`, the max response is -89%. Take `Cc1ccc(C(=O)Nc2cccc(-c3nc(CNC(=O)c4ccccc4-n4cccn4)c(C)o3)c2)s1`: the max response is -3.18%. Regarding `O=C(O)CCC(=O)O`, the max response is -16.2%. The same measure, in the same setting: next, `C[C@H]1C[C@H]2[C@@H]3CCC4=CC(=O)C=C[C@]4(C)[C@@H]3C(=O)C[C@]2(C)[C@@]1(O)C(=O)CO`: 0.445%; `CCS(=O)(=O)Nc1cc(C(=O)N2C[C@@H](C)O[C@@H](C)C2)c2c(c1)nc(-c1ccccc1)n2C`: 19.2%; `CN(C)c1ccc(CN2CCOc3ccc(CN4CCC(O)(c5cccnc5)CC4)cc3C2)cc1`: -6.57%.

Take `O=C(CCN1Cc2ccccc2OC(c2ccccc2)C1)N[C@@H]1CS(=O)(=O)C[C@H]1O` (some centres not stated): the max response was 0.897%. Turning to `CCCCCCCC/C=C\CCCCCCCC(=O)OC[C@H](CO)OC(C)=O`, the max response was -42.9%. On the same count and under the same terms, the same measure for `CCN(Cc1ccncc1)C(=O)[C@@H](CO)c1ccccc1`: 7.04%. On to `O=C(c1csnn1)N1CCC2(CC1)CN(c1ncccn1)C2`, for which the max response was 26.8%. Regarding `Oc1ccc2c(c1)OCC1c3cc4c(cc3OC21)OCO4` (configuration not stated), the max response is 5.11%.
